Where “and” joins values, the source holds several entries; their conditions need not be identical. Identical values can stand only once. Records with an inconclusive call do not appear. Some compounds were tested as several samples or in several runs, with calls that do not always agree. Calls of active or inactive are those of the source. The calls were made as follows, unless noted: active = hit-call score of the fitted dose curve at least 0.9, where 1 is the maximum; inactive = score below 0.9.
Tests used:
[1] = BSK_4H_Eotaxin3: BioMAP Diversity Plus: 4H Assay for Eotaxin 3 Biomarker Activity (AID 2283000); settings: primary human endothelial cells (HUVEC); actives raise or lower the signal;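 as to outcome: CCL26 protein level quantified by ELISA in parallel with SRB cytotoxicity check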
Method in brief: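 Chemicals were added to human umbilical vein endothelium cultures, and Eotaxin-3 was quantified by ELISA at 24 h. Values were derived by bidirectional fitting with DMSO serving as negative control and activity baseline.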

[2] = biological target: human Peroxisome Proliferator-activated Receptor alpha (PPARa), PPARA (gene 5465) (UniProt Q07869); test: ATG_PPARa_TRANS: Attagene TRANS-FACTORIAL HepG2 Assay for human Peroxisome Proliferator-activated Receptor alpha (PPARa) (AID 2283001; active = hit-call score of the fitted dose curve at least 0.9, where 1 is the maximum;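 as to AC50: potency for gain of reporter signal over DMSO so agonist or activator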)
human Peroxisome Proliferator-activated Receptor alpha (PPARa), PPARA (gene 5465), sequence (Q07869 whole entry, looked up, the tested form may be a part): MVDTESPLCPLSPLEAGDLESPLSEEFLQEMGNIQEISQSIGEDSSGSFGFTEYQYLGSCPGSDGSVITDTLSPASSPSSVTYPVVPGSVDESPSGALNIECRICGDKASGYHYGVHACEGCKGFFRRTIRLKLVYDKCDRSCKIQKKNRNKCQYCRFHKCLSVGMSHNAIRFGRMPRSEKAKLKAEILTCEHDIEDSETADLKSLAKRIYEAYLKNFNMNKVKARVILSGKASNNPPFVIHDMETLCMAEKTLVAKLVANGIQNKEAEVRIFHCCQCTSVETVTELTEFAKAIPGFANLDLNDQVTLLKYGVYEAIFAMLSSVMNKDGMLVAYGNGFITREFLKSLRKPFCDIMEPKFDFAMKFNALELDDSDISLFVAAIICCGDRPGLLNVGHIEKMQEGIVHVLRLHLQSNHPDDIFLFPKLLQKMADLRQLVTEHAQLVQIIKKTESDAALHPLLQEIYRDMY
Method in brief: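 HepG2 cells transiently transfected with multiplexed GAL4-UAS reporter units and chimeric NR-Gal4 constructs were dosed for 24 h. Reporter mRNA was measured by RT-PCR with fluorescent labelling and capillary electrophoresis; gain of signal fitted against DMSO.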

[3] = read-out: Intercellular Adhesion Molecule 1 (ICAM1), ICAM1 (gene 3383); test: BSK_3C_ICAM1: BioMAP Diversity Plus: 3C Assay for Intercellular Adhesion Molecule 1 (ICAM1) Biomarker Activity (AID 2283003); settings: primary human endothelial cells (HUVEC); actives raise or lower the signal
Method in brief: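 Human vascular endothelial primary cells, 3C conditions, 24 h treatment. ICAM-1 by ELISA.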

[4] = biological target: human Retinoic Acid Receptor beta (RARb), RARB (gene 5915) (UniProt P10826); test: ATG_RARb_TRANS: Attagene TRANS-FACTORIAL HepG2 Assay for human Retinoic Acid Receptor beta (AID 2283004; active = hit-call score of the fitted dose curve at least 0.9, where 1 is the maximum)
human Retinoic Acid Receptor beta (RARb), RARB (gene 5915), sequence (P10826 whole entry, looked up): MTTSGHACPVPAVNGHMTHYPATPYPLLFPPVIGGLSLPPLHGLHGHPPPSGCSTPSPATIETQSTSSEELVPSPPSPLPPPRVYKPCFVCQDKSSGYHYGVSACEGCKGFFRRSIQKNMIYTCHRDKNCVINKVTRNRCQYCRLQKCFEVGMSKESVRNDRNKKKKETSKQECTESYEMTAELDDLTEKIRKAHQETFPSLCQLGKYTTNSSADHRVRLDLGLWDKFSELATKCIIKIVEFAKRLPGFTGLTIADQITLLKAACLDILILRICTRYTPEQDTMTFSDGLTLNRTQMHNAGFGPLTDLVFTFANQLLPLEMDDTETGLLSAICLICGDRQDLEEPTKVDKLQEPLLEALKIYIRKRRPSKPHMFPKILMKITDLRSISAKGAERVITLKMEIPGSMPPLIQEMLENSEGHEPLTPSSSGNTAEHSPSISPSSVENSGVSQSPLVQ
Method in brief: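 Transient transfection of HepG2 with multiple reporter units → chemical dosing, 24 h → total RNA isolation → RT with oligo(dT) → reporter-specific PCR, 6-FAM primer extension, HpaI digest → capillary electrophoresis. Positive direction vs DMSO control.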

[5] = BSK_3C_Proliferation: Cell Proliferation Assessment in the BioMAP Diversity Plus: 3C Assay (AID 2283006); settings: primary human endothelial cells (HUVEC);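 as to AC50: potency may reflect either rise or fall in cell number versus DMSO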
Method in brief: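 Proliferation of human vascular endothelial primary cells after 48 h dosing, quantified as SRB-stained protein at 560 nm relative to DMSO.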

[6] = biological target: Peroxisome proliferator-activated receptor gamma (Homo sapiens) (UniProt P37231); test: ATG_PPARg_TRANS: Attagene TRANS-FACTORIAL HepG2 Assay for human Peroxisome Proliferator-activated Receptor-gamma (PPARg) (AID 2283007; active = hit-call score of the fitted dose curve at least 0.9, where 1 is the maximum)
Peroxisome proliferator-activated receptor gamma (Homo sapiens), sequence (P37231 whole entry, looked up, the tested form may be a part): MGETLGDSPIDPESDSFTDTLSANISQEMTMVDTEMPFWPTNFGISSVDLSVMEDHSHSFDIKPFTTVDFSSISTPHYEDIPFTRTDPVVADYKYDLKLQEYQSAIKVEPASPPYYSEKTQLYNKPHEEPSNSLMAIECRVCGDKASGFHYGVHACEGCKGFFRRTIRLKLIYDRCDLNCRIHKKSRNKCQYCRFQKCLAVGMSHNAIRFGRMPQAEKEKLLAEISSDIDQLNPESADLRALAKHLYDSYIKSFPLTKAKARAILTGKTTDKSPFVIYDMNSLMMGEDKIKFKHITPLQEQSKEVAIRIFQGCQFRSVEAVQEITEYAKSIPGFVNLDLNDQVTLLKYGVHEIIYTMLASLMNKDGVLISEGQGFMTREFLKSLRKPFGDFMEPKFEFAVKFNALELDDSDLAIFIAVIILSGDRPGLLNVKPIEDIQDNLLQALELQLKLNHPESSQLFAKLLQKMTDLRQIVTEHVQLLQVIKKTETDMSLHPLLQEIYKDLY
Method in brief: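 HepG2 cells are transiently transfected with GAL4-UAS reporter units driven by chimeric NR-Gal4 fusions and dosed for 24 h. Reporter mRNA is quantified by RT-PCR, 6-FAM labelling, HpaI digestion and capillary electrophoresis. Induction is scored against DMSO.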

[7] = biological target: Nuclear receptor subfamily 1 group I member 2 (Homo sapiens) (UniProt O75469); test: ATG_PXR_TRANS: Attagene TRANS-FACTORIAL HepG2 Assay for human Pregnane X Receptor (PXR) (AID 2283008; active = hit-call score of the fitted dose curve at least 0.9, where 1 is the maximum)
Nuclear receptor subfamily 1 group I member 2 (Homo sapiens), sequence (O75469 whole entry, looked up, the tested form may be a part): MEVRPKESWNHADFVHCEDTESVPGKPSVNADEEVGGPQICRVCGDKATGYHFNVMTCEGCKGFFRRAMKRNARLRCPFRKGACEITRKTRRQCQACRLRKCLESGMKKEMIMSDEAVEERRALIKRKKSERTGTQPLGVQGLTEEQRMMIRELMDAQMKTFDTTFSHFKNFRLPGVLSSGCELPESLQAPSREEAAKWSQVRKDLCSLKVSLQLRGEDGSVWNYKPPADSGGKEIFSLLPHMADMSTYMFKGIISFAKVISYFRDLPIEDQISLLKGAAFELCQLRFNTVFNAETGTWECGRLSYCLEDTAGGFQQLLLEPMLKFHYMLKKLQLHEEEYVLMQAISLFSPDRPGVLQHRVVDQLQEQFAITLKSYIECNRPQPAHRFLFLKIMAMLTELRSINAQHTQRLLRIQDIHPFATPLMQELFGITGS
Method in brief: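 HepG2 cells transiently transfected with GAL4-UAS reporter units and PXR-Gal4 chimera, exposed 24 h. Reporter mRNA quantified by RT-PCR, fluorescent labelling, HpaI digestion and capillary electrophoresis; gain of signal vs DMSO.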

[8] = biological target: human Retinoic Acid Receptor gamma (RARg), RARG (gene 5916) (UniProt P13631); test: ATG_RARg_TRANS: Attagene TRANS-FACTORIAL HepG2 Assay for human Retinoic Acid Receptor gamma (RARg) (AID 2283009; active = hit-call score of the fitted dose curve at least 0.9, where 1 is the maximum)
human Retinoic Acid Receptor gamma (RARg), RARG (gene 5916), sequence (P13631 whole entry, looked up, the tested form may be a part): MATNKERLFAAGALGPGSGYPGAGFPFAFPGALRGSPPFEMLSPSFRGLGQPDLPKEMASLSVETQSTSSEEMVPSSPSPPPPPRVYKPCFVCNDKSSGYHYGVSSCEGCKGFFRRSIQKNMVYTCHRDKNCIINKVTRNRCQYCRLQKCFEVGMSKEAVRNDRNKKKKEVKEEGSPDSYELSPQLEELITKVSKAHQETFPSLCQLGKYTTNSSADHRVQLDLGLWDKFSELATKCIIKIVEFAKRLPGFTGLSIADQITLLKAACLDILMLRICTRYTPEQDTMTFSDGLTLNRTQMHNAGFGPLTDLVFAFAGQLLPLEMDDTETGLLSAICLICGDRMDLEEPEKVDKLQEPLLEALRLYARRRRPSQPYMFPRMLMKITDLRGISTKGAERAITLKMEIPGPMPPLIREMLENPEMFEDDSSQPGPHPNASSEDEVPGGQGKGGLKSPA
Method in brief: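 HepG2, RARg-GAL4 TRANS system, 24 h exposure; reporter mRNA by RT-PCR + CE fluorescence; increase over DMSO.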

[9] = biological target: human RAR-related Orphan Receptor beta (RORb), RORB (gene 6096) (UniProt Q92753); test: ATG_RORb_TRANS: Attagene TRANS-FACTORIAL HepG2 Assay for human RAR-related Orphan Receptor beta (RORb) (AID 2283010; active = hit-call score of the fitted dose curve at least 0.9, where 1 is the maximum)
human RAR-related Orphan Receptor beta (RORb), RORB (gene 6096), sequence (Q92753 whole entry, looked up, the tested form may be a part): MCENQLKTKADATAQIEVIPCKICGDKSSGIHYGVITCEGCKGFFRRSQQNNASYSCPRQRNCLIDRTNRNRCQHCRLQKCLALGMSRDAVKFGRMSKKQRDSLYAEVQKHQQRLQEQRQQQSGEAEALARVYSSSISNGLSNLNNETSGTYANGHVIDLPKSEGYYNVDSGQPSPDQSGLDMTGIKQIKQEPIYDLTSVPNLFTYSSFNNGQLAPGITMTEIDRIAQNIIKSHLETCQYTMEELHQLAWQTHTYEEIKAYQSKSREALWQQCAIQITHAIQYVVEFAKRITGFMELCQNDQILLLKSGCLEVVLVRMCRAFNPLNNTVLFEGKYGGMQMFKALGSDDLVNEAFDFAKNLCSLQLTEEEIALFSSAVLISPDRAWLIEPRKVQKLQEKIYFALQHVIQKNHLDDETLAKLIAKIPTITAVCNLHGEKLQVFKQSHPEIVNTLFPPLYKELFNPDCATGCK
Method in brief: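 In this TRANS-format test, human HepG2 cells express chimeric NR-Gal4 fusion proteins driving GAL4-UAS reporters. After 24 h dosing, reporter transcripts are measured by fluorescent RT-PCR/capillary electrophoresis, with DMSO as negative control.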

[10] = biological target: human RAR-related Orphan Receptor gamma (RORg), RORC (gene 6097) (UniProt P51449); test: ATG_RORg_TRANS: Attagene TRANS-FACTORIAL HepG2 Assay for human RAR-related Orphan Receptor gamma (RORg) (AID 2283011; active = hit-call score of the fitted dose curve at least 0.9, where 1 is the maximum)
human RAR-related Orphan Receptor gamma (RORg), RORC (gene 6097), sequence (P51449 whole entry, looked up, the tested form may be a part): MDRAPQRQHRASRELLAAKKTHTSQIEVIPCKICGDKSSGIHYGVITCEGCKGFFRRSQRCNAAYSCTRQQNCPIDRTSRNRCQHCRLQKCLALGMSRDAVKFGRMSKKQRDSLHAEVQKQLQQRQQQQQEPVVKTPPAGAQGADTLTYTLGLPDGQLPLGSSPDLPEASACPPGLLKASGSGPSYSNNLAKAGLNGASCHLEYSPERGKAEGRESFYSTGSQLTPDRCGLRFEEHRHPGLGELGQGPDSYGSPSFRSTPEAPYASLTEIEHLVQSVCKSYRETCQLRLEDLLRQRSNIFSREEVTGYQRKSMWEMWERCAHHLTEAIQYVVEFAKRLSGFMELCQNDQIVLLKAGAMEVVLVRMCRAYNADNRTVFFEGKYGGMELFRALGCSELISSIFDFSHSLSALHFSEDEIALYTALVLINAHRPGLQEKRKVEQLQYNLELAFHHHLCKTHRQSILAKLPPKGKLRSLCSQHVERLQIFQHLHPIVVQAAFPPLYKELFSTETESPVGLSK
Method in brief: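 First, HepG2 liver cells were transfected with GAL4-UAS-driven reporter constructs and the RORg-Gal4 fusion. Next, they were treated with chemical for 24 h. Finally, reporter mRNA was quantified by RT-PCR and capillary electrophoresis, with upward activity fitted against DMSO.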

[11] = biological target: human Thyroid Receptor alpha (THRa1), THRA (gene 7067) (UniProt P10827); test: ATG_THRa1_TRANS: Attagene TRANS-FACTORIAL HepG2 Assay for human Thyroid Receptor alpha (THRa1) (AID 2283014; active = hit-call score of the fitted dose curve at least 0.9, where 1 is the maximum)
human Thyroid Receptor alpha (THRa1), THRA (gene 7067), sequence (P10827 whole entry, looked up, the tested form may be a part): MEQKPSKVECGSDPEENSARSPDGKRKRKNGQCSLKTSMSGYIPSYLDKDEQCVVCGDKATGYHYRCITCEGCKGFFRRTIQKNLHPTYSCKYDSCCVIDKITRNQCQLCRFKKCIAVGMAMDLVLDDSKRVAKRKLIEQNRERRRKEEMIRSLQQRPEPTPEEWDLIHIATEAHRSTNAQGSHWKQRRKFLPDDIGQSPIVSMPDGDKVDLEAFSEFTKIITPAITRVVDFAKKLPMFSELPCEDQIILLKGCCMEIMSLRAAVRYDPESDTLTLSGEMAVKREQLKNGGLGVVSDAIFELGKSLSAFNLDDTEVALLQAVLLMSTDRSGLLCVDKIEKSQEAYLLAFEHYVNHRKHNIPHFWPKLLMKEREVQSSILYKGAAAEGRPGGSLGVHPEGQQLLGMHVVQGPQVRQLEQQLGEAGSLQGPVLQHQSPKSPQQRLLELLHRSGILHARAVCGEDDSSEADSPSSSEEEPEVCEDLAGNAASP
Method in brief: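 Reporter transcript induction, read by capillary electrophoresis of 6-FAM-labelled RT-PCR products, reflects activity of a transfected THRa1-Gal4 fusion in HepG2 liver cells. Cells were dosed for 24 h; activity was fitted in the positive direction against DMSO.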

[12] = read-out: E-selectin (Homo sapiens) (UniProt P16581); test: BSK_3C_Eselectin: BioMAP Diversity Plus: 3C Assay for Eselectin Biomarker Activity (AID 2283015); settings: primary human endothelial cells (HUVEC); actives raise or lower the signal;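 as to outcome: cell surface E-selectin protein quantified by ELISA 24 h after dosing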
Method in brief: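 ELISA read-out of E-selectin on endothelial monolayers after 24 h chemical treatment. Human umbilical vein primary cells served as the system, with DMSO defining baseline activity for bidirectional fitting.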

[13] = read-out: Interleukin-1 alpha (IL1a), IL1A (gene 3552); test: BSK_BE3C_IL1a: BioMAP Diversity Plus: BE3C Assay for Interleukin-1 alpha (IL1a) Biomarker Activity (AID 2283016); settings: primary human bronchial epithelial cells; actives raise or lower the signal
Method in brief: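 Cultures of primary human bronchial epithelial cells receive test chemical. After 24 h, IL-1a is quantified by ELISA, while parallel wells are fixed in TCA and SRB-stained for total protein. Changes in either direction are fitted relative to DMSO.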

[14] = read-out: Monocyte Chemoattractant Protein-1 (MCP1), CCL2 (gene 6347); test: BSK_3C_MCP1: BioMAP Diversity Plus: 3C Assay for Monocyte Chemoattractant Protein-1 (MCP1) Biomarker Activity (AID 2283017); settings: primary human endothelial cells (HUVEC); actives raise or lower the signal
Method in brief: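 ELISA read-out of MCP-1 from human umbilical vein endothelial cell cultures harvested 24 h post-dosing. Gain or loss of signal was fitted relative to DMSO.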

[15] = read-out: Monocyte Chemoattractant Protein-1 (MCP1), CCL2 (gene 6347); test: BSK_4H_MCP1: BioMAP Diversity Plus: 4H Assay for Monocyte Chemoattractant Protein-1 (MCP1) Biomarker Activity (AID 2283018); settings: primary human endothelial cells (HUVEC); actives raise or lower the signal
Method in brief: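 Readout: MCP-1 ELISA on compound-treated HUVEC, sampled 24 h post-dosing. Baseline and negative control DMSO; bidirectional fit. Overt toxicity checked alongside by sulforhodamine B protein staining at time of biomarker measurement.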

[16] = read-out: Human Leukocyte Antigen - DR isotype (HLADR), HLA-DRA (gene 3122); test: BSK_3C_HLADR: BioMAP Diversity Plus: 3C Assay for Human Leukocyte Antigen - DR isotype (HLADR) Biomarker Activity (AID 2283019); settings: primary human endothelial cells (HUVEC); actives raise or lower the signal;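 as to outcome: ELISA of cell-surface HLA-DR on HUVEC 24 h after dosing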
Method in brief: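 ELISA readout of surface HLA-DR on human umbilical vein endothelium, taken 24 h after chemical treatment. Gain- and loss-of-signal were both fitted relative to DMSO.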

[17] = read-out: Interleukin-8 (IL8), CXCL8 (gene 3576); test: BSK_3C_IL8: BioMAP Diversity Plus: 3C Assay for Interleukin-8 (IL8) Biomarker Activity (AID 2283020); settings: primary human endothelial cells (HUVEC); actives raise or lower the signal
Method in brief: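 Human vascular endothelial cells (umbilical vein) in the 3C system; IL-8 level detected by ELISA at 24 h post-dose, with DMSO as baseline.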

[18] = biological target: Retinoic acid receptor RXR-alpha (Homo sapiens) (UniProt P19793); test: ATG_RXRa_TRANS: Attagene TRANS-FACTORIAL HepG2 Assay for human Retinoid X Receptor alpha (RXRa) (AID 2283012; active = hit-call score of the fitted dose curve at least 0.9, where 1 is the maximum)
Method in brief: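 Cells (HepG2) carried transiently transfected GAL4-responsive reporter units. Following a 24 h chemical incubation, reporter mRNA induction was read via RT-PCR fragment analysis; DMSO served as negative control and baseline.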

[19] = biological target: human Retinoid X Receptor beta (RXRb), RXRB (gene 6257) (UniProt P28702); test: ATG_RXRb_TRANS: Attagene TRANS-FACTORIAL HepG2 Assay for human Retinoid X Receptor beta (RXRb) (AID 2283013; active = hit-call score of the fitted dose curve at least 0.9, where 1 is the maximum)
human Retinoid X Receptor beta (RXRb), RXRB (gene 6257), sequence (P28702 whole entry, looked up): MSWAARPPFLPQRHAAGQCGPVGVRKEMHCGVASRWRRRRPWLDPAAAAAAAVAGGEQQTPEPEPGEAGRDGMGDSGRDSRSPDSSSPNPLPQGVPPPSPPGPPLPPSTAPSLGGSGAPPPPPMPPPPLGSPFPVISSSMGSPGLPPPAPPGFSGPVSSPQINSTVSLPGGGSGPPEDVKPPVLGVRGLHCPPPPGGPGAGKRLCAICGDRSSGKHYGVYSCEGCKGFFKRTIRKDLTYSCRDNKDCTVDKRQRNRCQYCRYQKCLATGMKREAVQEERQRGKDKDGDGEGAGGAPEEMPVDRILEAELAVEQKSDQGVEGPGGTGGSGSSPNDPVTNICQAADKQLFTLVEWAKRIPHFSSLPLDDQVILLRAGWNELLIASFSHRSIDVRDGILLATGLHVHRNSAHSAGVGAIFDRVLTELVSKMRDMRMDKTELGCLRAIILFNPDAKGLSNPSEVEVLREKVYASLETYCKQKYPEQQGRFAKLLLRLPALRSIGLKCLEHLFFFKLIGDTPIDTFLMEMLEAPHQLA
Method in brief: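 Multiplexed TRANS reporter assay in HepG2; 24 h dosing; reporter mRNA by RT-PCR/CE fluorescence; gain-of-signal relative to DMSO.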

E-selectin (Homo sapiens), sequence (P16581 whole entry, looked up): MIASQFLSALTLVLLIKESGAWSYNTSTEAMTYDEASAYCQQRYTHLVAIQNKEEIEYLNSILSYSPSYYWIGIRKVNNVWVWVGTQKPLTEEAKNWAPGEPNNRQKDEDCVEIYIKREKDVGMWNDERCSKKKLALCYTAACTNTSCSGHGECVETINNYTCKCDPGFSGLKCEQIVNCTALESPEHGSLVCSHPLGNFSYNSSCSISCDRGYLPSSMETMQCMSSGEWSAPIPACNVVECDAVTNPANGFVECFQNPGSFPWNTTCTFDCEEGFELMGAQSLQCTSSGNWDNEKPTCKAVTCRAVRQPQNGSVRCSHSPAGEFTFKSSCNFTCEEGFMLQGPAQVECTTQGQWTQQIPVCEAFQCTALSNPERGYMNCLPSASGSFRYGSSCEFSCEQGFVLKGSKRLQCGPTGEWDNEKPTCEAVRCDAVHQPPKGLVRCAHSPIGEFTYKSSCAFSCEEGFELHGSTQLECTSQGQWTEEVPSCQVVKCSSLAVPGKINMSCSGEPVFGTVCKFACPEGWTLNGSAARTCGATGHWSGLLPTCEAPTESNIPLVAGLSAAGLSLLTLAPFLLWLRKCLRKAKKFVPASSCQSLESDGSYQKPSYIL

**Q.** Which outcome [1] does the source give for `O=C(O)C(F)(F)C(F)(F)OC(F)(F)F` here?
**A.** Its outcome is “inactive”.

**Q.** What about the outcome [2] of the same compound?
**A.** The outcome was “inactive”.

**Q.** And the outcome [3]?
**A.** The outcome was “inactive”.

**Q.** What about the outcome [4] of the same compound?
**A.** Its outcome is “inactive”.

**Q.** And the outcome [5]?
**A.** Its outcome is “inactive”.

**Q.** And the outcome [6]?
**A.** Its outcome is “inactive”.

**Q.** And the outcome [7]?
**A.** Its outcome is “inactive”.

**Q.** What about the outcome [8] of the same compound?
**A.** The outcome was “inactive”.

**Q.** And the outcome [9]?
**A.** The outcome was “inactive”.

**Q.** What about the outcome [10] of the same compound?
**A.** The outcome was “inactive”.

**Q.** What about the outcome [11] of the same compound?
**A.** The outcome was “inactive”.

**Q.** What about the outcome [12] of the same compound?
**A.** Its outcome is “inactive”.

**Q.** And the outcome [13]?
**A.** The outcome was “inactive”.

**Q.** And the outcome [14]?
**A.** Its outcome is “inactive”.

**Q.** And the outcome [15]?
**A.** The outcome was “inactive”.

**Q.** What about the outcome [16] of the same compound?
**A.** The outcome was “inactive”.

**Q.** What about the outcome [17] of the same compound?
**A.** The outcome was “inactive”.

**Q.** What does the source list for `O=C(Cl)C(F)(F)C(F)(F)C(F)(F)C(F)(F)C(F)(F)C(F)(F)C(F)(F)C(F)(F)F`?
**A.** AC50 [1]: 42.9 µM (active) and 30 µM (active); outcome [1]: inactive; AC50 [2]: 10.3 µM (active); outcome [3]: inactive; outcome [4]: inactive; AC50 [5]: 44.9 µM (active) and 53.1 µM (active) and 54.2 µM (active); AC50 [6]: 25.2 µM (active); AC50 [7]: 54.5 µM (active); outcome [8]: inactive; outcome [18]: inactive; outcome [12]: inactive; AC50 [13]: 46.4 µM (active) and 46.3 µM (active) and 55 µM (active); AC50 [14]: 49.7 µM (active); outcome [14]: inactive; AC50 [15]: 5.95 µM (active); outcome [15]: inactive; AC50 [16]: 49.4 µM (active) and 51.1 µM (active) and 52.5 µM (active); AC50 [17]: 41 µM (active); outcome [17]: inactive

**Q.** Which results are given for `CC(=O)Nc1ccc(N=Nc2cc(C)ccc2O)cc1`?
**A.** AC50 [1]: 20 µM (active); outcome [2]: inactive; outcome [3]: inactive; AC50 [5]: 4.08 µM (active); AC50 [6]: 32.3 µM (active); AC50 [7]: 14.1 µM (active); outcome [8]: inactive; outcome [9]: inactive; outcome [10]: inactive; outcome [19]: inactive; AC50 [11]: 47.6 µM (active); AC50 [12]: 0.463 µM (active); outcome [13]: inactive; outcome [14]: inactive; outcome [15]: inactive; AC50 [16]: 14.5 µM (active); outcome [17]: inactive

Source: PubChem BioAssay (EPA / NIEHS)
